# From paper PMC7862700, “An all-to-all approach to the identification of sequence-specific readers for epigenetic DNA modifications on cytosine”
# Experiments:
# Test in all cases: DAPPL (digital affinity profiling via proximity ligation, sequencing); 10 mM Tris-HCl pH 7.5, 50 mM NaCl, 1 mM DTT, 4% glycerol, room temperature, 30 min; GST-TFs on glutathione beads, 16-mer random dsDNA library, 0.1% formaldehyde crosslink after washing; high values mean tight binding
# [1] = target: T1, FLI1 (Homo sapiens, UniProt Q01543 1-452); conditions: protein: recombinant; tags: N-terminal GST; dsDNA, one strand shown
# T1 sequence: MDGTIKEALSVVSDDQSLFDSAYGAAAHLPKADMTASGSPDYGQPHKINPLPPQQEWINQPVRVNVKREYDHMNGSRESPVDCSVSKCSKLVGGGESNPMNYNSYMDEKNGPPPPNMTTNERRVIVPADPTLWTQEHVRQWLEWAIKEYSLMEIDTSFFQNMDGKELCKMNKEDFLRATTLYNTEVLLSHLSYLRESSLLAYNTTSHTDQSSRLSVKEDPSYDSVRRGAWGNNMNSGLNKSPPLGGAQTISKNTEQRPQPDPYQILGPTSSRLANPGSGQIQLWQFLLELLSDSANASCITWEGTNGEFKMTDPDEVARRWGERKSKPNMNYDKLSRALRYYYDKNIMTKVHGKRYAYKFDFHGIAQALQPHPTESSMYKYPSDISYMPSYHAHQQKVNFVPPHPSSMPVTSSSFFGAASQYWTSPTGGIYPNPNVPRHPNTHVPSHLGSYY
# How it was run: (§1)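 Pools of DNA-barcoded human transcription factors, expressed in yeast as GST fusions on glutathione beads and combined with a tag-only sample, were incubated with 200 nmole of a 16-mer random double-stranded DNA library. Incubation took 30 min at room temperature in Tris/NaCl/DTT/glycerol buffer and was followed by washing, 0.1% formaldehyde crosslinking, proximity ligation (BsaI/T4 ligase, 1 h, 37 °C), PCR amplification and sequencing on an Illumina NextSeq500. Binding signal is the ratio of a hexamer's read frequency for a factor to its frequency for the tag-only sample.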
# [2] = target: T2, ELK1 (Homo sapiens, UniProt P19419 1-428); conditions: protein: recombinant; tags: N-terminal GST; dsDNA, one strand shown
# T2 sequence: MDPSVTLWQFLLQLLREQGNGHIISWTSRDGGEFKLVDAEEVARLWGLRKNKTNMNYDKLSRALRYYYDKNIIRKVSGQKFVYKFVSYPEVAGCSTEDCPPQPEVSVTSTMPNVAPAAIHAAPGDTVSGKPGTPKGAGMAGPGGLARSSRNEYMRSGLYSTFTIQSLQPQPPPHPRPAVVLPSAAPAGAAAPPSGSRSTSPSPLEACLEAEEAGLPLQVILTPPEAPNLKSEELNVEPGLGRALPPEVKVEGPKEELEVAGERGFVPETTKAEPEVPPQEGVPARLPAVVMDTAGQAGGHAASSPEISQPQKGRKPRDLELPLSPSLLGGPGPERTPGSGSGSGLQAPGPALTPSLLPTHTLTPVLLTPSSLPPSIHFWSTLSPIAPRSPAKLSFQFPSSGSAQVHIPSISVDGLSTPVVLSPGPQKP
# How it was run: as §1
# [3] = target: T3, GABPA (Homo sapiens, UniProt Q06546 1-454); conditions: protein: recombinant; tags: N-terminal GST; dsDNA, one strand shown
# T3 sequence: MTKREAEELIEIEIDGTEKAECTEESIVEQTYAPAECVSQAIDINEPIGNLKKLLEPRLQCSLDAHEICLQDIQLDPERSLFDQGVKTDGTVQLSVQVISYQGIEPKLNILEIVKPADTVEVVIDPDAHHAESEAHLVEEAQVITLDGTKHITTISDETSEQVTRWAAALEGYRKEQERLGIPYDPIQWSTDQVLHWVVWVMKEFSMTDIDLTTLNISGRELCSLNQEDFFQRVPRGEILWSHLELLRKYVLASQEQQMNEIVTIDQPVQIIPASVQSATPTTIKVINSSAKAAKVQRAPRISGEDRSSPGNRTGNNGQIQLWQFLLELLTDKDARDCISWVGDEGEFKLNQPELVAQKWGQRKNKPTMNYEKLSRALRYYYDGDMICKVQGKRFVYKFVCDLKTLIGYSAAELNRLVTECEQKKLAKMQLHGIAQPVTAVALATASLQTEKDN
# How it was run: as §1
# [4] = target: T4, ERG (Homo sapiens, UniProt P11308 1-479); conditions: protein: recombinant; tags: N-terminal GST; dsDNA, one strand shown
# T4 sequence: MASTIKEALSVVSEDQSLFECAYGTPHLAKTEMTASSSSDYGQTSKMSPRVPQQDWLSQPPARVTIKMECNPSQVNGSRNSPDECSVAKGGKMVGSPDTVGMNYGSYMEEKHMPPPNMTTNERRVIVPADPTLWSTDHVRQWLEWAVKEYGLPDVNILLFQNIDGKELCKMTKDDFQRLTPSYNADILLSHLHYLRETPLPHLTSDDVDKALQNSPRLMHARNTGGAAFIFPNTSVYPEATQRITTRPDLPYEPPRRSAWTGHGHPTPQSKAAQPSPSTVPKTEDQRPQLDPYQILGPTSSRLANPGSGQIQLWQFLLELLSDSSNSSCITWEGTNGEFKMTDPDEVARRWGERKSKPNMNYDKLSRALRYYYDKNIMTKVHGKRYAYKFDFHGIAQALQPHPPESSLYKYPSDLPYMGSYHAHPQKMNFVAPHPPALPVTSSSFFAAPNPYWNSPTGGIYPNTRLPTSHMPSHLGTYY
# How it was run: as §1
# [5] = target: ELF1 (Homo sapiens, UniProt P32519 1-619); conditions: protein: recombinant; tags: N-terminal GST; dsDNA, one strand shown
# How it was run: as §1
# [6] = target: T5, EHF (Homo sapiens, UniProt Q9NZC4 1-300); conditions: protein: recombinant; tags: N-terminal GST; dsDNA, one strand shown
# T5 sequence: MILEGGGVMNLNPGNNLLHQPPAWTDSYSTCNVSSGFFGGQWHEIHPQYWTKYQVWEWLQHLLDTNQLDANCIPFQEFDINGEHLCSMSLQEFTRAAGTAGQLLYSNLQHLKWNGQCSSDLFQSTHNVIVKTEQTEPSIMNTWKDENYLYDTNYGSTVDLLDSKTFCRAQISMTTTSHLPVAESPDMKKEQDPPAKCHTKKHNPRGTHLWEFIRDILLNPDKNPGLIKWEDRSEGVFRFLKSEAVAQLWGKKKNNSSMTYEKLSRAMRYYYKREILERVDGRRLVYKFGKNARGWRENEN
# How it was run: as §1
# [7] = target: SPI1 (Homo sapiens, UniProt P17947 1-270); conditions: protein: recombinant; tags: N-terminal GST; dsDNA, one strand shown
# How it was run: as §1
# [8] = target: SPIB (Homo sapiens, UniProt Q01892 1-262); conditions: protein: recombinant; tags: N-terminal GST; dsDNA, one strand shown
# How it was run: as §1
# [9] = target: T6, ELK3 (Homo sapiens, UniProt P41970 1-407); conditions: protein: recombinant; tags: N-terminal GST; dsDNA, one strand shown
# T6 sequence: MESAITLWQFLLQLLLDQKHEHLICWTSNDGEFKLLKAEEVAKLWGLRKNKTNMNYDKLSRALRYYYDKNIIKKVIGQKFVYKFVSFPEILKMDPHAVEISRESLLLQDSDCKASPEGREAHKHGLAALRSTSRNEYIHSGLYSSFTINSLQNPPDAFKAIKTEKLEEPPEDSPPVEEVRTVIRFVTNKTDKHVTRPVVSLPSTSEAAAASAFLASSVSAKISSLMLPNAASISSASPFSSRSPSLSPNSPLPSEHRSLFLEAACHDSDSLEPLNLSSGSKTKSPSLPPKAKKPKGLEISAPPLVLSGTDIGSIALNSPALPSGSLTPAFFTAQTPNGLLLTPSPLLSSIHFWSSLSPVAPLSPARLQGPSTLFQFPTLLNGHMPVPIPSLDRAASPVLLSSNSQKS
# How it was run: as §1
# [10] = target: T7, FEV (Homo sapiens, UniProt Q99581 1-238); conditions: protein: recombinant; tags: N-terminal GST; dsDNA, one strand shown
# T7 sequence: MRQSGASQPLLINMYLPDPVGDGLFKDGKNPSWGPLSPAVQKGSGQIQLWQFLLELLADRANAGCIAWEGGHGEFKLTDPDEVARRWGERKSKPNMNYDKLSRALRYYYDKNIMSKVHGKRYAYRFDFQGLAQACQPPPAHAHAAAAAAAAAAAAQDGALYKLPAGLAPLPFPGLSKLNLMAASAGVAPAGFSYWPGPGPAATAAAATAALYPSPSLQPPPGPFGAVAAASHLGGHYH
# How it was run: as §1
# [11] = target: ETV5 (Homo sapiens, UniProt P41161 1-510); conditions: protein: recombinant; tags: N-terminal GST; dsDNA, one strand shown
# How it was run: as §1
# [12] = target: HSF1 (Homo sapiens, UniProt Q00613 1-529); conditions: protein: recombinant; tags: N-terminal GST; chain copies: 3; dsDNA, one strand shown
# How it was run: as §1
# [13] = target: T8, SPIC (Homo sapiens, UniProt Q8N5J4 1-248); conditions: protein: recombinant; tags: N-terminal GST; dsDNA, one strand shown
# T8 sequence: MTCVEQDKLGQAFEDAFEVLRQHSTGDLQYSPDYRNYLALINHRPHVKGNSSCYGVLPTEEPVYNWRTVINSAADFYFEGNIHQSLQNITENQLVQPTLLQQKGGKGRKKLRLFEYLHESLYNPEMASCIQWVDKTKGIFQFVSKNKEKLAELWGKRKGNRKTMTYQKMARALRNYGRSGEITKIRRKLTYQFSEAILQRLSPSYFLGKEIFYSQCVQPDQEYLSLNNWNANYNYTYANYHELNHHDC
# How it was run: as §1
# [14] = target: ELF4 (Homo sapiens, UniProt Q99607 1-663); conditions: protein: recombinant; tags: N-terminal GST; dsDNA, one strand shown
# How it was run: as §1
# [15] = target: T9, ELK4 (Homo sapiens, UniProt P28324-2 1-405); conditions: protein: recombinant; tags: N-terminal GST; dsDNA, one strand shown
# T9 sequence: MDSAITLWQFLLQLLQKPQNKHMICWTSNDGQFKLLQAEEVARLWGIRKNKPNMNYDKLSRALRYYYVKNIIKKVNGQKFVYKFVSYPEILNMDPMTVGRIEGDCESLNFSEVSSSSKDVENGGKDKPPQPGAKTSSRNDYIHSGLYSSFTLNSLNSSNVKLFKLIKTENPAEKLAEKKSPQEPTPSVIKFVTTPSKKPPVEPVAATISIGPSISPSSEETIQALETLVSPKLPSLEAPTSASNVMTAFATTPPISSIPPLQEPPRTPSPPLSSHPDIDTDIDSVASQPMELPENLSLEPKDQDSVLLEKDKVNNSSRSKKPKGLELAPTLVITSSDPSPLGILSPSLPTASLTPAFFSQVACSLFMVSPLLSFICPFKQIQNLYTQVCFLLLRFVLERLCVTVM
# How it was run: as §1
# [16] = target: T10, ETV2 (Homo sapiens, UniProt O00321 1-342); conditions: protein: recombinant; tags: N-terminal GST; dsDNA, one strand shown
# T10 sequence: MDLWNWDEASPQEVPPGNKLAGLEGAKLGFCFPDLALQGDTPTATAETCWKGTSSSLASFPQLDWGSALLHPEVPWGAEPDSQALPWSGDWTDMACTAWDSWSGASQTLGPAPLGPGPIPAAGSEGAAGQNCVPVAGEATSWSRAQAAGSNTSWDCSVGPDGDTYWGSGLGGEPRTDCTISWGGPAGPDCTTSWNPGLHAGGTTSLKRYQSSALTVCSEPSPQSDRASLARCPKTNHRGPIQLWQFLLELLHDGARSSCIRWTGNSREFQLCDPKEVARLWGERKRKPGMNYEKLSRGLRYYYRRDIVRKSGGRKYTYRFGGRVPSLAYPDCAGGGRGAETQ
# How it was run: as §1
# [17] = target: T11, ELF3 (Homo sapiens, UniProt P78545 1-371); conditions: protein: recombinant; tags: N-terminal GST; dsDNA, one strand shown
# T11 sequence: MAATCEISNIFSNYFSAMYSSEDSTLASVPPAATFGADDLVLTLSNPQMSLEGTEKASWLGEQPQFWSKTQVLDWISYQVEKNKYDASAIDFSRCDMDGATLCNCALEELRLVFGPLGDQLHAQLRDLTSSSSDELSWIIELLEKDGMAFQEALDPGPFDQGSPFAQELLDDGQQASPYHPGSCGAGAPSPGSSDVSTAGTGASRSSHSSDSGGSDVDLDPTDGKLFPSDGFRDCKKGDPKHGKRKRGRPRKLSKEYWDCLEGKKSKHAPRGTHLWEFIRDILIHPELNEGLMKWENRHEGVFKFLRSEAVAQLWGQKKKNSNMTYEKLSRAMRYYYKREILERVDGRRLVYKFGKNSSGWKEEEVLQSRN
# How it was run: as §1
# [18] = target: CRX (Homo sapiens, UniProt O43186 1-299); conditions: protein: recombinant; tags: N-terminal GST; dsDNA, one strand shown
# How it was run: as §1
# [19] = target: ETV1 (Homo sapiens, UniProt P50549 1-477); conditions: protein: recombinant; tags: N-terminal GST; dsDNA, one strand shown
# How it was run: as §1
# Chain of ELF4 (Q99607 whole entry): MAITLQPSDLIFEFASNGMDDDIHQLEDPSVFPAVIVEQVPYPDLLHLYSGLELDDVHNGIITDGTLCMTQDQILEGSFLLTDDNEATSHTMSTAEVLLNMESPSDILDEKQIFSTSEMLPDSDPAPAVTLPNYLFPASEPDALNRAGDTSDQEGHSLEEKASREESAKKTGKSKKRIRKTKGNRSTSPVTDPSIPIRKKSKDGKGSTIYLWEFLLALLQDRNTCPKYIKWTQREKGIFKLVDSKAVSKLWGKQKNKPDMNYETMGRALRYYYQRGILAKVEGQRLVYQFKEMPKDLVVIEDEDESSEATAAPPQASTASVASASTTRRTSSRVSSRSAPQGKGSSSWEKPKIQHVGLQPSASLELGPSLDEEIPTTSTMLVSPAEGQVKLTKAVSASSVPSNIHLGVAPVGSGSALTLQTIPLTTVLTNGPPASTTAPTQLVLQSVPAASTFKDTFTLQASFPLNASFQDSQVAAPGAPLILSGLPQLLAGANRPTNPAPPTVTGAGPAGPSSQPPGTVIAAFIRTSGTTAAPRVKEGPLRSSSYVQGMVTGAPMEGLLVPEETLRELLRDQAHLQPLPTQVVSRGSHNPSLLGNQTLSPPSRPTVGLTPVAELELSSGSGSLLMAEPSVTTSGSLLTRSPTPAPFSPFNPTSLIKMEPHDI
# Chain of CRX (O43186 whole entry): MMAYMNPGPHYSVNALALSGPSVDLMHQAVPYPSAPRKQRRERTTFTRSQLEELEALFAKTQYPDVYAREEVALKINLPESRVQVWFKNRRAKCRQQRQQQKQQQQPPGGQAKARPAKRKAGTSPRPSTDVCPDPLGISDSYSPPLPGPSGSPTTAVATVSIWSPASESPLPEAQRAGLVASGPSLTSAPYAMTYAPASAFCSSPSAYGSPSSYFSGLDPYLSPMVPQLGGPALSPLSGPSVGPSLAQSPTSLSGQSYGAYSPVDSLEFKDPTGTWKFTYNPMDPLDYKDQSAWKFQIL
# Chain of ETV1 (P50549 whole entry): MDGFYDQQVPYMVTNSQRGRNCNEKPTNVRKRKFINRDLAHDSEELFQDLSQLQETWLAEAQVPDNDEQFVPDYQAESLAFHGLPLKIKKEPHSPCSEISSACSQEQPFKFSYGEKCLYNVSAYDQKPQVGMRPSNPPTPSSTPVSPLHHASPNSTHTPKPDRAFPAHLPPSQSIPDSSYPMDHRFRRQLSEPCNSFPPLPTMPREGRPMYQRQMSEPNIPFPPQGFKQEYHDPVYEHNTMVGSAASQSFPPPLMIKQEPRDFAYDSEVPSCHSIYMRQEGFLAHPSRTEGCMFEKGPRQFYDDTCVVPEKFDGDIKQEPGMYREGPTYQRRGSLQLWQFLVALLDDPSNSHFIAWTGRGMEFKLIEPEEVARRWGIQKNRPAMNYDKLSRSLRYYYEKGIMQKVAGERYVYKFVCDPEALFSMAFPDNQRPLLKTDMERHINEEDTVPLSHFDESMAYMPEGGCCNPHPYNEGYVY
# Chain of HSF1 (Q00613 whole entry): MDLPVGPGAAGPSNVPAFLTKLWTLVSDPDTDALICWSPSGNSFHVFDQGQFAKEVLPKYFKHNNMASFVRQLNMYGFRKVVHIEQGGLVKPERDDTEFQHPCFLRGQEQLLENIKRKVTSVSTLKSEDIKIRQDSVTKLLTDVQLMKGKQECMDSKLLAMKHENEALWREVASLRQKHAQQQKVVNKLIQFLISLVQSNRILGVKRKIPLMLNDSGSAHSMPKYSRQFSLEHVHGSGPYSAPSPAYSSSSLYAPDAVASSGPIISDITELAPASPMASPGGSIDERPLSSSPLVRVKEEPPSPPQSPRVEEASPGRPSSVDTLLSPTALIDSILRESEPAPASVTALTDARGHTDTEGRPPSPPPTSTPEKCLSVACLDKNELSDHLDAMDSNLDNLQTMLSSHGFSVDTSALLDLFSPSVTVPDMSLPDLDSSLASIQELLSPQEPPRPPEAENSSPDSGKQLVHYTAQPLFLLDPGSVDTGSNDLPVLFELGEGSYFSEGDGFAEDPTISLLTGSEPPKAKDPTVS
# Chain of SPIB (Q01892 whole entry): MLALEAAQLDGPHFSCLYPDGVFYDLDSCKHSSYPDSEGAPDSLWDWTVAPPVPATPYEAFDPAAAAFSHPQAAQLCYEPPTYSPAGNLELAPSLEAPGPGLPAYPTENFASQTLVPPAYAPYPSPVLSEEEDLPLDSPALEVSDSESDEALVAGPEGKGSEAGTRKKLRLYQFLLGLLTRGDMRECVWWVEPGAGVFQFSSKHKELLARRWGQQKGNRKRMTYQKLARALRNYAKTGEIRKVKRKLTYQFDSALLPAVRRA
# Chain of ELF1 (P32519 whole entry): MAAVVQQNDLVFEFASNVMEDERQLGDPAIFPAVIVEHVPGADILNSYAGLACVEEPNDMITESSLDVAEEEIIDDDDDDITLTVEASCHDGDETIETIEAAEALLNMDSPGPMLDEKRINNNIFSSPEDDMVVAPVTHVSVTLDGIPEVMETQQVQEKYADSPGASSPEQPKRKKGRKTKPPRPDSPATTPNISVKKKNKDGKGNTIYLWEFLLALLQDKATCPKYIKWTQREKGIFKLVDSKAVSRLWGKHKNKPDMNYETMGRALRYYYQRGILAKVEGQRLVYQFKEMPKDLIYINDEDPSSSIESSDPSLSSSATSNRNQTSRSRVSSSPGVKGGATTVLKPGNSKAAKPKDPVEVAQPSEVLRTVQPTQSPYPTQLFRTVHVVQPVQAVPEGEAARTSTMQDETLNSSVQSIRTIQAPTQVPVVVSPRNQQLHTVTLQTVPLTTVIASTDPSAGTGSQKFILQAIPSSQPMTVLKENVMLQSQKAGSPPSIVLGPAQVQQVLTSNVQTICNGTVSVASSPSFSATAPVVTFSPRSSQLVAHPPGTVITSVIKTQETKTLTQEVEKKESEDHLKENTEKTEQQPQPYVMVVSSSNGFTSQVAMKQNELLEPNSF
# Chain of ETV5 (P41161 whole entry): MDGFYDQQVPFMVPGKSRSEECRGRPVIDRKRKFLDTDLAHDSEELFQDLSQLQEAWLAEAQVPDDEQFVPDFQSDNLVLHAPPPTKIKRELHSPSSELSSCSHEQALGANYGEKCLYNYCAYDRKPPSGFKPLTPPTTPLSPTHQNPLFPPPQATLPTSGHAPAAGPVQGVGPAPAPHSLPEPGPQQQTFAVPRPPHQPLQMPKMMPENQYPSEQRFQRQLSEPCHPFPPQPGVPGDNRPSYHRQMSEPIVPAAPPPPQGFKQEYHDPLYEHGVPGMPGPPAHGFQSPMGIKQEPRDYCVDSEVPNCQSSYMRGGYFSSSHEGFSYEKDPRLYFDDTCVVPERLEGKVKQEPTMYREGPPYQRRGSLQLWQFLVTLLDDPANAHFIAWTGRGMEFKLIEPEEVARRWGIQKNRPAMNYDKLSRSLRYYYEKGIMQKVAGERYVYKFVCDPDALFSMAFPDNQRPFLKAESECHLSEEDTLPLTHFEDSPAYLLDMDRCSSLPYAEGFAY
sequence,measurement,setting,value
CTTAAT,binding signal,[1],"1.37 fold enrichment (6-mer frequency, TF over GST control)"
same,binding signal,[2],"1.2 fold enrichment (6-mer frequency, TF over GST control)"
same,binding signal,[3],"1.34 fold enrichment (6-mer frequency, TF over GST control)"
same,binding signal,[4],"1.13 fold enrichment (6-mer frequency, TF over GST control)"
same,binding signal,[5],"1.26 fold enrichment (6-mer frequency, TF over GST control)"
same,binding signal,[6],"1.24 fold enrichment (6-mer frequency, TF over GST control)"
same,binding signal,[7],"1.31 fold enrichment (6-mer frequency, TF over GST control)"
same,binding signal,[8],"1.3 fold enrichment (6-mer frequency, TF over GST control)"
same,binding signal,[9],"1.47 fold enrichment (6-mer frequency, TF over GST control)"
same,binding signal,[10],"1.23 fold enrichment (6-mer frequency, TF over GST control)"
same,binding signal,[11],"1.27 fold enrichment (6-mer frequency, TF over GST control)"
same,binding signal,[12],"2.31 fold enrichment (6-mer frequency, TF over GST control)"
same,binding signal,[13],"1.32 fold enrichment (6-mer frequency, TF over GST control)"
same,binding signal,[14],"1.33 fold enrichment (6-mer frequency, TF over GST control)"
same,binding signal,[15],"1.22 fold enrichment (6-mer frequency, TF over GST control)"
same,binding signal,[16],"1.25 fold enrichment (6-mer frequency, TF over GST control)"
same,binding signal,[17],"1.35 fold enrichment (6-mer frequency, TF over GST control)"
same,binding signal,[18],"3.69 fold enrichment (6-mer frequency, TF over GST control)"
same,binding signal,[19],"1.29 fold enrichment (6-mer frequency, TF over GST control)"
